Assay results as given in PubChem BioAssay (NCI).
About 83,000 compounds went through this panel and 20% of them were active in at least one assay; those are over-represented in the sample as a whole.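 Assay: single dose, 48 h. Readout: percent growth (0 = no net growth; negative = cell death). Active: <10.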 Calls of active or inactive are those of the source.

Key:
Assay in all cases: NCI-60 one-dose screen, 48 h (100 = growth as untreated, 0 = no growth, -100 = all killed)
Conditions in all cases: 10 µM unless noted
SR leukemia = system: SR leukemia
RPMI-8226 leukemia = system: RPMI-8226 leukemia
OVCAR-8 ovarian = system: OVCAR-8 ovarian
OVCAR-5 ovarian = system: OVCAR-5 ovarian
OVCAR-4 ovarian = system: OVCAR-4 ovarian
SK-OV-3 ovarian = system: SK-OV-3 ovarian
OVCAR-3 ovarian = system: OVCAR-3 ovarian
HS 578T breast = system: HS 578T breast
NCI/ADR-RES ovarian = system: NCI/ADR-RES ovarian
IGROV1 ovarian = system: IGROV1 ovarian

Measured: growth

Cn1ccnc1C(=O)/C=C/c1ccccc1
active: RPMI-8226 leukemia -8.79% | OVCAR-3 ovarian 0.598% | HS 578T breast -2.82%
inactive: SR leukemia 18.9% | OVCAR-8 ovarian 20.9% | OVCAR-5 ovarian 38.7% | OVCAR-4 ovarian 26.8% | SK-OV-3 ovarian 27.5% | NCI/ADR-RES ovarian 20.9%

O=C(C(=O)c1ccc2c(c1)OCO2)c1ccc2c(c1)OCO2
inactive: SR leukemia 106% | RPMI-8226 leukemia 101% | OVCAR-8 ovarian 95.3% | OVCAR-5 ovarian 109% | OVCAR-4 ovarian 99.8% | SK-OV-3 ovarian 114% | OVCAR-3 ovarian 105% | HS 578T breast 96.3% | NCI/ADR-RES ovarian 117%

Nc1ccc(S(=O)(=O)O)c2ccc(N=Nc3ccc(N=Nc4ccc(S(=O)(=O)O)cc4)c4ccccc34)c(O)c12
inactive: SR leukemia 99.8% | RPMI-8226 leukemia 104% | OVCAR-8 ovarian 103% | OVCAR-5 ovarian 108% | OVCAR-4 ovarian 115% | IGROV1 ovarian 86.5% | OVCAR-3 ovarian 108% | HS 578T breast 100% | NCI/ADR-RES ovarian 112%

COc1ccccc1Nc1nc(-c2cc3cccc(C(F)(F)F)c3oc2=O)cs1
inactive: SR leukemia 10.2% | RPMI-8226 leukemia 16.8% | OVCAR-5 ovarian 67% | OVCAR-4 ovarian 37.1% | IGROV1 ovarian 22.9% | HS 578T breast 31.4% | NCI/ADR-RES ovarian 15%
active: OVCAR-8 ovarian 9.28% | OVCAR-3 ovarian -21.7%

C=CCSSC1N=CNc2nc[nH]c21 (stereo not drawn)
active: RPMI-8226 leukemia -15.1%
inactive: SR leukemia 13% | OVCAR-8 ovarian 22.6% | OVCAR-5 ovarian 42.7% | OVCAR-4 ovarian 34.4% | IGROV1 ovarian 64.5% | OVCAR-3 ovarian 32.3% | HS 578T breast 54.5% | NCI/ADR-RES ovarian 26.5%

CCOC(=O)c1sc(Nc2ccc(Cl)cc2)nc1C
active: RPMI-8226 leukemia 7.4%
inactive: SR leukemia 11% | OVCAR-8 ovarian 19.8% | OVCAR-5 ovarian 51.6% | OVCAR-4 ovarian 18.2% | SK-OV-3 ovarian 20.3% | OVCAR-3 ovarian 27.4% | HS 578T breast 10.1% | NCI/ADR-RES ovarian 17.5%

O=C1/C(=C/c2ccccc2)SC(=S)N1CCc1ccc(O)cc1
inactive: SR leukemia 93.7% | RPMI-8226 leukemia 95.5% | OVCAR-8 ovarian 96.3% | OVCAR-5 ovarian 103% | OVCAR-4 ovarian 76.4% | SK-OV-3 ovarian 85% | OVCAR-3 ovarian 97.4% | HS 578T breast 76.9% | NCI/ADR-RES ovarian 99.3%

COc1ccc(CN2c3ccccc3Oc3ccccc32)cc1F
inactive: SR leukemia 27.1% | RPMI-8226 leukemia 61.5% | OVCAR-8 ovarian 64.5% | OVCAR-5 ovarian 86.7% | OVCAR-4 ovarian 71.7% | SK-OV-3 ovarian 46.5% | OVCAR-3 ovarian 43.1% | HS 578T breast 62.3% | NCI/ADR-RES ovarian 41.5%

NCCNc1nc(Nc2ccc(-c3nc4ccccc4[nH]3)cc2)c2cn[nH]c2n1
inactive: OVCAR-8 ovarian 43.9% | OVCAR-5 ovarian 125% | OVCAR-4 ovarian 88.4% | SK-OV-3 ovarian 111% | OVCAR-3 ovarian 83.9% | HS 578T breast 41.8% | NCI/ADR-RES ovarian 94.9%
active: SR leukemia -3.8% | RPMI-8226 leukemia -11.7%

COc1nc2c(c(=O)n1C)CN(Cc1ccccc1)C=N2
inactive: SR leukemia 98.7% | RPMI-8226 leukemia 86.6% | OVCAR-8 ovarian 96.7% | OVCAR-5 ovarian 105% | OVCAR-4 ovarian 116% | IGROV1 ovarian 93.7% | OVCAR-3 ovarian 105% | HS 578T breast 113% | NCI/ADR-RES ovarian 113%

C/C1=C\CC[C@@]2(C)O[C@H]2[C@H]2OC(=O)C(CN3CCN(CC4C(=O)O[C@H]5[C@H]4CC/C(C)=C/CC[C@@]4(C)O[C@@H]54)CC3)[C@@H]2CC1 (stereo partly drawn)
inactive: SR leukemia 66% | RPMI-8226 leukemia 79% | OVCAR-8 ovarian 91.5% | OVCAR-5 ovarian 103% | OVCAR-4 ovarian 103% | SK-OV-3 ovarian 110% | OVCAR-3 ovarian 79.7% | HS 578T breast 98.7% | NCI/ADR-RES ovarian 101%

CC(C)(C)c1cc(C(C)(C)C)cc(S(=O)(=O)Nc2cc3ccccc3cc2C(=O)NCCN)c1
active: SR leukemia -32.1% | RPMI-8226 leukemia -5.61% | OVCAR-8 ovarian 5.01%
inactive: OVCAR-5 ovarian 94.8% | OVCAR-4 ovarian 70.6% | IGROV1 ovarian 62.3% | OVCAR-3 ovarian 70.5% | HS 578T breast 73.2% | NCI/ADR-RES ovarian 82%

O=C1c2ccccc2C(=O)c2c(N=Nc3[nH]c(=S)[nH]c3O)cccc21
active: RPMI-8226 leukemia -2.62% | OVCAR-3 ovarian 1.75% | HS 578T breast 5.86%
inactive: SR leukemia 24.5% | OVCAR-8 ovarian 30.3% | OVCAR-5 ovarian 49.8% | OVCAR-4 ovarian 58.9% | SK-OV-3 ovarian 30.6% | NCI/ADR-RES ovarian 50%

COc1ccc(-n2nc(C)c3c(Oc4ccc(NC(=O)Nc5c(Cl)cccc5Cl)cc4)ncnc32)cc1
inactive: SR leukemia 111% | RPMI-8226 leukemia 102% | OVCAR-8 ovarian 97.4% | OVCAR-5 ovarian 112% | OVCAR-4 ovarian 99.9% | IGROV1 ovarian 101% | OVCAR-3 ovarian 112% | HS 578T breast 92% | NCI/ADR-RES ovarian 102%

CC(=O)c1cc2c(N)c(C(=O)Nc3cccc(F)c3C)sc2nc1C
inactive: SR leukemia 63.9% | RPMI-8226 leukemia 86% | OVCAR-8 ovarian 79.6% | OVCAR-5 ovarian 110% | OVCAR-4 ovarian 79.8% | IGROV1 ovarian 94.3% | OVCAR-3 ovarian 108% | HS 578T breast 80.1% | NCI/ADR-RES ovarian 91.5%

c1ccc(-c2cc3n4c(-c5ccccc5)nn(-c5ccccc5)c4cnc-3n2)cc1
inactive: SR leukemia 113% | RPMI-8226 leukemia 84.5% | OVCAR-8 ovarian 58.1% | OVCAR-5 ovarian 92.3% | OVCAR-4 ovarian 43.5% | OVCAR-3 ovarian 60.3% | HS 578T breast 31.6% | NCI/ADR-RES ovarian 84.4%

COc1ccc(CN2c3ccccc3Sc3ccccc32)cc1O
inactive: SR leukemia 16.1% | RPMI-8226 leukemia 24.4% | OVCAR-8 ovarian 22.1% | OVCAR-5 ovarian 86% | SK-OV-3 ovarian 29.1% | IGROV1 ovarian 30.2% | HS 578T breast 33% | NCI/ADR-RES ovarian 18.5%
active: OVCAR-3 ovarian 7.47%

CCCCN(CCCC)CCCn1c(-c2ccccc2)ccc1-c1ccccc1
inactive: SR leukemia 42.7% | OVCAR-8 ovarian 82.4% | OVCAR-5 ovarian 73.4% | SK-OV-3 ovarian 81.3% | IGROV1 ovarian 64.5% | OVCAR-3 ovarian 59.2% | HS 578T breast 82.7%
active: RPMI-8226 leukemia -2.32%

C#CC(F)(F)[C@]1(O)CC[C@H]2[C@@H]3CCC4=CC(=O)CCC4=C3[C@@H](c3ccc(C4CC4)cc3)C[C@@]21C
inactive: OVCAR-8 ovarian 24.8% | HS 578T breast 33.4% | NCI/ADR-RES ovarian 11%
active: SR leukemia -38.7% | RPMI-8226 leukemia -42.5% | OVCAR-5 ovarian 9.97% | SK-OV-3 ovarian -79.4% | IGROV1 ovarian -48.5% | OVCAR-3 ovarian -73.4%

COc1cccc(/C=N/NC(=O)c2ccccc2Nc2ccnc(C(F)(F)F)c2)c1O
inactive: SR leukemia 30.3% | OVCAR-8 ovarian 19.7% | OVCAR-5 ovarian 20.7% | OVCAR-3 ovarian 43.2% | HS 578T breast 44.9%
active: RPMI-8226 leukemia -18.8% | SK-OV-3 ovarian 8.06% | IGROV1 ovarian 4.92% | NCI/ADR-RES ovarian 6.84%

Cc1ccc(-c2onc3c(=O)[nH]nc(-c4ccccc4)c23)cc1
active: OVCAR-3 ovarian 7.2%
inactive: SR leukemia 28% | RPMI-8226 leukemia 17.9% | OVCAR-8 ovarian 36.7% | OVCAR-5 ovarian 62.3% | SK-OV-3 ovarian 14.9% | IGROV1 ovarian 52.4% | HS 578T breast 16.7% | NCI/ADR-RES ovarian 25.2%

Cn1cccc1-c1nc2c3c(ccc2[nH]1)C(=O)c1ccccc1C3=O
inactive: SR leukemia 27.1% | RPMI-8226 leukemia 61.5% | OVCAR-8 ovarian 85.8% | OVCAR-5 ovarian 90.4% | SK-OV-3 ovarian 118% | IGROV1 ovarian 79.1% | OVCAR-3 ovarian 95% | HS 578T breast 115% | NCI/ADR-RES ovarian 81.8%

CCCCC/C(C=C(C#N)C#N)=C/c1ccccc1
active: SR leukemia 7.75% | RPMI-8226 leukemia -14.1%
inactive: OVCAR-8 ovarian 12.3% | OVCAR-5 ovarian 113% | OVCAR-4 ovarian 86.4% | NCI/ADR-RES ovarian 65%

Cc1cc(C)nc(SC2=C(Nc3ccc(O)cc3)C(=O)N(Cc3ccccc3)C2=O)n1
active: HS 578T breast -13.2% [40 µM]
inactive: SR leukemia 73.6% [40 µM] | RPMI-8226 leukemia 38.8% [40 µM] | OVCAR-8 ovarian 111% [40 µM] | OVCAR-5 ovarian 120% [40 µM] | OVCAR-4 ovarian 85.6% [40 µM] | IGROV1 ovarian 81.4% [40 µM] | OVCAR-3 ovarian 80.9% [40 µM] | NCI/ADR-RES ovarian 69% [40 µM]

COc1cc2c(cc1-c1c(C)noc1C)ncc1nc(C3CCC(F)(F)CC3)n([C@H](C)COC(F)F)c12
inactive: SR leukemia 22.7% | RPMI-8226 leukemia 18.5% | OVCAR-8 ovarian 44.3% | OVCAR-5 ovarian 82.5% | SK-OV-3 ovarian 10.5% | IGROV1 ovarian 40.6% | OVCAR-3 ovarian 39.6% | HS 578T breast 13.9% | NCI/ADR-RES ovarian 40.1%

CN1CCN(c2ccc3nc(-c4ccc(OCCCCN5CCN(CCCCN6C(=O)c7cccc8cccc(c78)C6=O)CC5)cc4)[nH]c3c2)CC1
inactive: RPMI-8226 leukemia 26.3% | OVCAR-8 ovarian 22.6% | OVCAR-5 ovarian 116% | IGROV1 ovarian 58.5% | OVCAR-3 ovarian 76.1% | HS 578T breast 35.2%
active: SR leukemia -68.4%

Cc1ccc2c(c1)C(=O)/C(=C/c1cccc(OCC(=O)c3ccc(Cl)cc3)c1)CS2
active: SR leukemia 9.06% | RPMI-8226 leukemia -27%
inactive: OVCAR-8 ovarian 69.7% | OVCAR-5 ovarian 105% | OVCAR-4 ovarian 104% | OVCAR-3 ovarian 98.1% | HS 578T breast 99.9% | NCI/ADR-RES ovarian 54.4%

OCc1ccc(N2CCc3cccc(F)c3C2)cc1Cl
active: OVCAR-5 ovarian -11.7% [0.1 µM]
inactive: SR leukemia 87.6% [0.1 µM] | RPMI-8226 leukemia 71.4% [0.1 µM] | OVCAR-8 ovarian 91.4% [0.1 µM] | SK-OV-3 ovarian 72.5% [0.1 µM] | IGROV1 ovarian 21.2% [0.1 µM] | OVCAR-3 ovarian 11.8% [0.1 µM] | HS 578T breast 99.2% [0.1 µM] | NCI/ADR-RES ovarian 87% [0.1 µM]

O=c1ccccc(-c2ccc(-c3ccco3)cc2)c1O
inactive: SR leukemia 10% | OVCAR-8 ovarian 12.7% | OVCAR-5 ovarian 54.9% | SK-OV-3 ovarian 18.2% | IGROV1 ovarian 12.9% | OVCAR-3 ovarian 28.8% | HS 578T breast 59.3% | NCI/ADR-RES ovarian 12%
active: RPMI-8226 leukemia 8.75%
